According to PubChem BioAssay (Tox21):
Records with an inconclusive call do not appear. A call without a number means that no potency is given here. More than one record can exist for a structure, and the calls need not agree. Calls of active or inactive are those of the source. Calls follow the shape of the dose curve; as a rule, active = well fitted inhibition curve with a large enough effect in the repeat runs; inconclusive = weak or mixed curves; inactive = flat fitted curve, though single readings scatter.

The compounds below were run against Luciferin 4-monooxygenase (Photinus pyralis) (UniProt P08659) (assay: qHTS assay to identify small molecule inhibitors of firefly luciferase (AID 1224835; also: nearly all actives have a fitted effect of over 25% in size)). Settings: purified P. pyralis luciferase, luminescence inhibition; series mostly up to 115 µM.
Source text: U.S. Tox21 Program National Center for Advancing Translational Sciences [NCATS] NIH Chemical Genomics Center [NCGC] U.S. Environmental Protection Agency [EPA] National Institutes of Environmental Health Sciences [NIEHS] National Toxicology Program [NTP] U.S. Food and Drug Administration [FDA] Tox21 Assay Overview: Firefly (Photinus pyralis) luciferase is one of the most commonly used transcriptional reporters. Firefly luciferase reporter-gene assays are generally considered one of the most sensitive assay types (Wood, 1995; Wood, 1998). However, it was initially observed, in 1991, by Thompson et al., that compounds that resemble the substrates of firefly luciferase (FLuc) can act as competitive inhibitors of the enzyme, and that these compounds, upon interaction with luciferase in the cell, can actually stabilize the protein and increase its half-life. Previous profiling work by other groups to determine the prevalence of compounds that affect FLuc enzymatic activity (PubChem AID 411) identified that ~3% of the MLSMR library (then at ~72K) inhibited FLuc. […] Thus the Tox21 10K library is profiled for activity against FLuc using a biochemical assay of purified FLuc and KM concentrations of FLuc substrates (D-luciferin and ATP).
These assay plates were then treated with 23nL of compound or DMSO using a Kalypsys pin tool, which allows for delivery of a 6-point interplate titration of each compound to the assay plate (quantitative HTS.) 1 uL of firefly luciferase mix (containing 50 mM Tris acetate, pH 7.6, 0.04 uM P. pyralis luciferase, 0.01% Tween, 0.05% BSA and dH2O) was then delivered by FRD to each well. Luciferase activity was then measured using a ViewLux CCD imager.

Sequence of Luciferin 4-monooxygenase (Photinus pyralis) (P08659 whole entry, looked up): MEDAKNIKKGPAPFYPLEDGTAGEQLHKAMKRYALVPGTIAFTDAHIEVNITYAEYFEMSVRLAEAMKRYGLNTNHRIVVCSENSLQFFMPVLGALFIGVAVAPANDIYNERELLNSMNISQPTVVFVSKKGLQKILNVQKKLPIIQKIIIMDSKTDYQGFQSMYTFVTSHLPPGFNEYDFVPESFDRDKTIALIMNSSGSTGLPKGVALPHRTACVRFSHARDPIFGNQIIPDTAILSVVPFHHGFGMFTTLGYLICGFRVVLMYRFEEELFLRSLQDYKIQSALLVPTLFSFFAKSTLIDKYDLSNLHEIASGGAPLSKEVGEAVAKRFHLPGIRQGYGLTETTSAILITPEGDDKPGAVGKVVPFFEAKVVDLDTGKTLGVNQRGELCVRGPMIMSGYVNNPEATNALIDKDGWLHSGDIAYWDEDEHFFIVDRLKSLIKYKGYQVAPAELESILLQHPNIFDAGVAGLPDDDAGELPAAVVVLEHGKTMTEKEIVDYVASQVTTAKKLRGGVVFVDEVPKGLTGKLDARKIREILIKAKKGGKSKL

**Q.** Which Potency does the source give for CC(=O)c1nccs1 here?
**A.** inactive

**Q.** With COc1c2ccoc2cc2oc(=O)ccc12 as the compound, how does the Potency read?
**A.** inactive

**Q.** For CCCCCCC(=O)O, which Potency is on record?
**A.** inactive

**Q.** CC1=CC(=O)CC(C)(C)C1 was tested. Which Potency did it give?
**A.** 36.6 µM (active) and inactive

**Q.** CC(COCC(C)OC(=O)c1ccccc1)OC(=O)c1ccccc1 (stereo not given) was tested. Which Potency did it give?
**A.** inactive

**Q.** How did the Potency turn out when CC(C)=CCC/C(C)=C/C=O was run?
**A.** inactive

**Q.** How did the Potency turn out when C1CCCNCC1 was run?
**A.** inactive

**Q.** Which Potency does the source give for CC(=O)OCCC(C)C here?
**A.** inactive

**Q.** CC(=O)OCc1ccc2c(c1)OCO2 was tested. Which Potency did it give?
**A.** inactive

**Q.** With C[Si](C)(C)N[Si](C)(C)C as the compound, how does the Potency read?
**A.** inactive

**Q.** For COC(=O)/C=C\C(=O)OC, which Potency is on record?
**A.** inactive

**Q.** C[n+]1ccn(CCO)c1 was tested. Which Potency did it give?
**A.** inactive

**Q.** Which Potency does the source give for CC(=O)C(C)C here?
**A.** inactive

**Q.** Which Potency does the source give for CN1Cc2c(N)cccc2C(c2ccccc2)C1 (stereo not given) here?
**A.** inactive

**Q.** Which Potency does the source give for COc1c(Cl)ccc(Cl)c1C(=O)O here?
**A.** inactive

**Q.** With COc1ccc2cc3[n+](cc2c1OC)CCc1cc2c(cc1-3)OCO2 as the compound, how does the Potency read?
**A.** inactive

**Q.** For CC(=O)OC/C=C(\C)CCC=C(C)C, which Potency is on record?
**A.** inactive

**Q.** How did the Potency turn out when N[C@@H](Cc1cc(I)c(Oc2ccc(O)c(I)c2)c(I)c1)C(=O)O was run?
**A.** inactive

**Q.** Which Potency does the source give for Cc1ccc(C)c(S(=O)(=O)O)c1 here?
**A.** inactive

**Q.** CCCCC(=O)O was tested. Which Potency did it give?
**A.** inactive

**Q.** How did the Potency turn out when O=C1O[C@H]([C@H](O)CO)C(O)=C1O was run?
**A.** inactive

**Q.** Which results are given for CCCCCCCCCCCC(=O)N(C)CC(=O)O?
**A.** Potency: 77.2 µM (active); activity change, negative = inhibition: 1.62% [at 10.5 µM] (inactive)

**Q.** Which Potency does the source give for C=C1C[C@]23C[C@@]1(O)CC[C@H]2[C@@]12C=C[C@H](O)[C@@](C)(C(=O)O1)[C@H]2[C@@H]3C(=O)O here?
**A.** inactive

**Q.** How did the Potency turn out when OCC(O)CS (stereo not given) was run?
**A.** inactive

**Q.** Which Potency does the source give for CCc1cccc(CC)c1N here?
**A.** inactive

**Q.** Which Potency does the source give for Cc1ccc(C(C)C)cc1 here?
**A.** inactive

**Q.** With Cc1ccncc1 as the compound, how does the Potency read?
**A.** inactive

**Q.** With CC/C(C)=N/O as the compound, how does the Potency read?
**A.** inactive

**Q.** CC(C)(C)NC[C@H](O)COc1nsnc1N1CCOCC1 was tested. Which Potency did it give?
**A.** inactive

**Q.** CCOC(=O)CC(=O)OCC was tested. Which Potency did it give?
**A.** inactive

**Q.** CCCCCCCCO was tested. Which Potency did it give?
**A.** inactive

**Q.** How did the Potency turn out when c1cnc2c(c1)ccc1cccnc12 was run?
**A.** 71.7 µM (active) and inactive

**Q.** For CCN(CC)CCNC(=O)c1ccc(N)cc1, which Potency is on record?
**A.** inactive

**Q.** With Cc1nnc(NS(=O)(=O)c2ccc(N)cc2)s1 as the compound, how does the Potency read?
**A.** inactive

**Q.** For Brc1ccc(Oc2ccc(Br)cc2)cc1, which Potency is on record?
**A.** inactive

**Q.** How did the Potency turn out when O=c1c(O)c(-c2ccc(O)c(O)c2)oc2cc(O)cc(O)c12 was run?
**A.** 35.9 µM (active) [middle of 4 runs]

**Q.** With O=C1OC(=O)c2c(Cl)c(Cl)c(Cl)c(Cl)c21 as the compound, how does the Potency read?
**A.** inactive

**Q.** For C=CC(C)(C)C, which Potency is on record?
**A.** inactive

**Q.** O=C1CCCCCCCCCCC1 was tested. Which Potency did it give?
**A.** inactive
